Assay results as given in PubChem BioAssay (NCATS).
Values joined by “and” are separate entries in the source; they are usually repeats but may differ in a detail not shown here. Identical values can stand only once. Inconclusive results are not listed. Active and inactive are the calls of the source. Calls come from the whole dose curve.

Assay: Primary qHTS to identify inhibitors of SARS-CoV-2 cell entry (AID 1645846); note: nearly all actives have a fitted effect of over 45% in size
Conditions: SARS-CoV-2 pseudovirus cell entry assay, luminescence; activity change, negative = inhibition: at 57.1 µM (top of the series) unless noted
How it was run: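 Using luciferase-reporting pseudoviruses carrying Wuhan-Hu-1 spike, the screen tracks entry into stably ACE2-expressing cells over 48 hr. Activity is expressed relative to spike particles versus particles lacking any fusion protein.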
Potency is the fitted concentration of half-maximal effect.

Row | Compound | activity change, negative = inhibition | Potency
1 | COc1cc([C@@H]2c3cc4c(cc3[C@@H](O[C@@H]3O[C@@H]5CO[C@@H](c6cccs6)O[C@H]5[C@H](O)[C@H]3O)[C@H]3COC(=O)[C@H]23)OCO4)cc(OC)c1O | -96.2% | 
2 | CC1(C)C(N(O)C(=O)Nc2ccc(Cl)cc2)N(c2ccc(Cl)cc2)C(=O)N1CC(=O)N/N=C/C=C/c1ccc([N+](=O)[O-])o1 (stereo not given) |  | 17.8 µM (active)
3 | CNC(=O)CCc1cc(-c2ccc(-c3ccc(C(F)(F)F)cc3)cc2)n(-c2ccc(N3CCNCC3)cc2)n1 | -95.7% | 
4 | Cc1cc(C)cc(NC(=O)Cc2ccc(OC(C)(C)C(=O)O)cc2)c1 |  | inactive
5 | CNCCn1c(=O)c2cc(OC)c(OC)cc2c2cnc3cc4c(cc3c21)OCO4 | -98.1% [at 11.3 µM] | 
6 | N#Cc1cc2cc(CN3CCC(Nc4ncnc5sc(CC(F)(F)F)cc45)CC3)c(O)cc2n1Cc1cn[nH]c1 |  | 17.8 µM (active)
7 | COc1cccc(-c2c(C)n(Cc3c(F)cccc3C(F)(F)F)c(=O)n(C[C@H](NCCCC(=O)O)c3ccccc3)c2=O)c1F | -17.5% and -28.9% | 
8 | Cc1nc([C@](C)(O)CO)sc1-c1cnc(N)c(O[C@H](C)c2cc(F)ccc2-n2nccn2)c1 |  | 22.4 µM (active)
9 | Cc1ccc(S(=O)(=O)Nc2cc(C(F)(F)F)ccc2C(=O)Nc2nc(-c3ccccc3)cs2)cc1 |  | 8.91 µM (active)
10 | O=C1NC(=O)[C@@H](c2cn3c4c(cccc24)CCC3)[C@@H]1c1c[nH]c2ccccc12 | -73.3% | 
11 | CCCCc1nc2cc(/C=C/C(=O)NO)ccc2n1CCN(CC)CC |  | inactive
12 | NS(=O)(=O)OC[C@@H]1C[C@@H](n2ccc3c(N[C@H]4CCc5ccccc54)ncnc32)C[C@@H]1O | -87.9% | 
13 | C=C1CC[C@@H]2[C@](C)(CO)[C@H](O)CC[C@@]2(C)[C@@H]1C/C=C1/C(=O)OC[C@H]1O |  | 25.1 µM (active)
14 | C[C@@H](Oc1ccc2[nH]nc(/C=C/c3cnn(CCO)c3)c2c1)c1c(Cl)cncc1Cl | -97.5% | 
15 | Fc1ccc(-c2csc3ncnc(NCc4ccc5c(c4)OCO5)c23)cc1 |  | 10 µM (active)
16 | Cc1c(F)ccc(C(=O)Nc2cc([N+](=O)[O-])ccc2N2CCN(C)CC2)c1Cl | -18.7% | 
17 | CC(C)(C)C[C@H]1N[C@@H](C(=O)NC2CCC(O)CC2)[C@H](c2cccc(Cl)c2F)[C@@]12C(=O)Nc1cc(Cl)ccc12 (stereo not given in full) |  | 28.2 µM (active)
18 | Cc1c(CN2CCC(Nc3ncnc4sc(CC(F)(F)F)cc34)CC2)ccc2c1cc(C#N)n2Cc1cn[nH]c1 |  | 8.91 µM (active)
19 | O=C(CCCCCCNC(=O)c1cnc(N(c2ccccc2)c2ccccc2Cl)nc1)NO | 2.82% | 
20 | COc1ccc(S(=O)(=O)N[C@@H](CNc2nc(C)nc(N3CCC(c4ccc5c(n4)NCCC5)CC3)c2C)C(=O)O)cc1 | -3.98% | 

Row | Compound | activity change, negative = inhibition | Potency
21 | C[C@H](NC(=O)CCC(F)(F)F)C(=O)N[C@@H]1C(=O)N(CCO)c2ncccc2-c2ccccc21 | -2.66% | 
22 | COc1ccc(S(=O)(=O)Nc2cc(-c3csc(C#N)c3)ccc2C)cc1 | -92% | 
23 | COc1cccc(-c2cc(F)ccc2C2Cc3nc(N)nc(C)c3C(=O)N2)n1 (stereo not given) | -91.7% | 
24 | Cc1ccc(S(=O)(=O)Nc2cc(-c3ccc(C#N)s3)ccc2C)cc1 | -92% | 
25 | Nc1nc(N)c2nc(-c3cccc(Cl)c3)c(N)nc2n1 | 1.13% | 
26 | CC(C)Oc1ccc(-c2nc(-c3cccc4c3CC[C@@H]4NCCO)no2)cc1C#N |  | inactive
27 | CC(C)(C)c1[nH]cnc1/C=c1\[nH]c(=O)/c(=C/c2ccccc2)[nH]c1=O | -98.3% | 
28 | CN(C)CCNC(=O)NC[C@H]1CC[C@@H]2[C@H](O1)c1cc(C(F)(F)F)ccc1N[C@H]2c1ccccc1 |  | 25.1 µM (active)
29 | CCn1c(=O)c(-c2ccc(-c3cncc(C)n3)cc2Cl)cc2cnc(NCCC3CCN(C)CC3)nc21 |  | 3.16 µM (active)
30 | COc1cc2c(Oc3ccc4[nH]c(C)cc4c3F)ccnc2cc1OCC1(N)CC1 |  | 11.2 µM (active)
31 | CC[C@@H](C)Nc1cc(C(=O)NC2CC3CCC(C2)N3c2ccc(C(=O)C3CC3)cn2)c(C)cc1C(N)=O (stereo not given in full) |  | 1 µM (active)
32 | Cc1ccccc1-n1nc(-c2c(-c3ccc(F)cc3)nn3c2NC[C@@H](CO)C3)ccc1=O | -24.3% | 
33 | C=CC(=O)Nc1cccc(C)c1Nc1ncc2cc(-c3c(Cl)c(OC)cc(OC)c3Cl)ccc2n1 | -95% | 
34 | CNC(=O)c1c(-c2ccc(F)cc2)oc2cc(N(CCO)S(C)(=O)=O)c(C3CC3)cc12 | -3.84% | 
35 | COc1cc(OC)c(/C=C/S(=O)(=O)Cc2ccc(OC)c(NCC(=O)O)c2)c(OC)c1 | -75.7% | 
36 | Cc1ccc(NC(=O)NCc2ccc3c(c2)CN(C2CCC(=O)NC2=O)C3=O)cc1Cl (stereo not given) | -96.8% | 
37 | Nc1nccc2c1ncn2[C@@H]1C=C(CO)[C@@H](O)[C@H]1O | -51.3% | 
38 | N#C/C(=C1/Nc2ccccc2S1)c1ccnc(OCc2ccc(CN3CCOCC3)cc2)n1 | -97.6% | 
39 | O=c1c(-c2ccc(O)cc2)coc2cc(O[C@@H]3O[C@H](CO)[C@@H](O)[C@H](O)[C@H]3O)ccc12 |  | inactive
40 | CC(=O)c1cnc2ccc(-c3cc(Cl)c(O)c(Cl)c3)nc2c1NC1CCC(CN(C)C)CC1 (stereo not given) | -98.1% [at 11.3 µM] | 
